Source: PubChem
Rows were chosen to be rich in hits. Some 2.9% of all compounds tested hit in one or more screens of this group.
FXN GAA850 act: increases GAA850 frataxin promoter reporter activity; HEK293 lucGAA850 FXN promoter luciferase reporter, 24 h; percent of 10 µM SAHA response; activation, % at 6 µM; 360,000 compounds, 0.56% hits; AID 540364;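 active means activation above the average of all compounds screened plus 3 SD, cutoff fixed separately per campaign, cut at about 7.5% in these data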;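 further: 0% = DMSO wells and 100% = 10 µM SAHA wells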
FAS TE block: blocks the thioesterase domain of human fatty acid synthase | recombinant FAS-TE, OMFH fluorogenic substrate, fluorescence endpoint | 360,000 compounds, 0.67% hits | inhibition, % at 15 µM;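 active means compounds whose normalised, plate-corrected inhibition of enzyme fluorescence in the single-dose primary screen is 50% or more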;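 further: 0% = DMSO with enzyme and 100% = substrate without enzyme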
KLK7 zymogen act: activates the human kallikrein-7 zymogen | P49862 | purified proKLK7, EDANS-DABCYL substrate fluorescence; 100% is mature enzyme control, 0% vehicle | activation, % at 7 µM | 370,000 compounds, 0.9% hits;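 active means activation above the mean of all tested compounds plus 3 SD, computed per campaign excluding outliers beyond control limits, cut at about 13% in these data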
Target sequence (P49862 whole entry, looked up): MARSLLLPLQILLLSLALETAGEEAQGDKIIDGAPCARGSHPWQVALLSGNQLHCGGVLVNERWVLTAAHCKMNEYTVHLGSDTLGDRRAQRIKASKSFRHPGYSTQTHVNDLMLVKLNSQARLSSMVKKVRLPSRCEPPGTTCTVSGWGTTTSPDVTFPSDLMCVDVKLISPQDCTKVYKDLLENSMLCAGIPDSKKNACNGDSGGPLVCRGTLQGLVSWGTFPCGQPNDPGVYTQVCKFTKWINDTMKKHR
SMARCA2 activ: increases SMARCA2 function in MMTV reporter cells | activation, % at 9.1 µM | 370,000 compounds, 1% hits | AID 652017 | MG213 cells, MMTV-luciferase reporter, dexamethasone, overnight; in the data active means activation above about 7.8%;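 further: 0% = vehicle wells and 100% = reference activator wells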
GAA30 counter: GAA30 FXN promoter activation counter-screen; shares compounds with FXN GAA850 act; HEK293 lucGAA30 FXN promoter luciferase, 24 h; DMSO = 0%, 5 µM ipriflavone = 100%; activation, % at 6 µM; 1,900 compounds, 66% hits;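 active means mean activation above the mean of solvent-only control wells plus 3 SD, cut at about 22% in these data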;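 further: counterscreen of GAA850 promoter hits where activity marks nonselective or luminescence artifacts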
FXN GAA850 conf: GAA850 FXN promoter activation confirmation. shares compounds with FXN GAA850 act. HEK293 lucGAA850 FXN promoter luciferase reporter, 24 h; 100% = activation by SAHA. activation, % at 6 µM. 1,900 compounds, 86% hits;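 active means mean activation above a set limit taken from the primary screen, cut at about 8% in these data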;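 further: 0% = DMSO wells and 100% = 10 µM SAHA wells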
An asterisk follows results filed as active.

How did CC1CCCCC1NC(=O)/C(C#N)=C/c1ccc(F)c(F)c1 (stereo unspecified) do in these assays?
FXN GAA850 act: 2; FAS TE block: -7; KLK7 zymogen act: 0; SMARCA2 activ: 5

How did O=C(Nc1cnn(C23CC4CC(CC(C4)C2)C3)c1)c1cnn2cccnc12 do in these assays?
FXN GAA850 act: 10*; FAS TE block: 4; KLK7 zymogen act: 1; SMARCA2 activ: 6; GAA30 counter: 107*; FXN GAA850 conf: 42*

How did CCCCNc1c(-c2cccc(OC)c2)nc2nc(C)cc(C)n12 do in these assays?
FAS TE block: -6; KLK7 zymogen act: 1; SMARCA2 activ: 0

How did Fc1ccc(-c2csc3ncnc(Nc4ccc(N5CCOCC5)cc4)c23)cc1 do in these assays?
FXN GAA850 act: 12*; FAS TE block: 24; KLK7 zymogen act: 1; SMARCA2 activ: -4; GAA30 counter: 5; FXN GAA850 conf: 11*

How did O=C(NCCc1ccc(Cl)cc1)C1CCC(CNc2c(N3CCCCC3)c(=O)c2=O)CC1 (stereo unspecified) do in these assays?
FXN GAA850 act: 16*; FAS TE block: 0; KLK7 zymogen act: 0; SMARCA2 activ: 1; GAA30 counter: 28*; FXN GAA850 conf: 5

How did Nc1ccc(-c2nc3ncccc3o2)c(Cl)c1 do in these assays?
FXN GAA850 act: 8.7*; FAS TE block: -9; KLK7 zymogen act: 4; SMARCA2 activ: 5; GAA30 counter: 108*; FXN GAA850 conf: 41*

How did CCCNC(=O)c1oc2ccc3c(c2c1C)C=CC(C)(C)O3 do in these assays?
FXN GAA850 act: 10*; FAS TE block: 8; KLK7 zymogen act: 1; SMARCA2 activ: 1; GAA30 counter: 91*; FXN GAA850 conf: 41*

How did O=C(CSc1nnc(-c2ccccc2)o1)Nc1ccccc1F do in these assays?
FXN GAA850 act: -5; FAS TE block: -2; KLK7 zymogen act: 0; SMARCA2 activ: 1

How did COc1ccc(S(=O)(=O)N2CCCC2C(=O)NCC(=O)Nc2cccc(Cl)c2C)cc1 (stereo unspecified) do in these assays?
FXN GAA850 act: -1; FAS TE block: 1; KLK7 zymogen act: 0; SMARCA2 activ: 0

How did COc1ccc(C(=O)Nc2nc3ccccc3s2)cc1OC do in these assays?
FXN GAA850 act: 11*; FAS TE block: -1; KLK7 zymogen act: -1; SMARCA2 activ: -1; GAA30 counter: 116*; FXN GAA850 conf: 29*

How did Cc1nn(C)c(NC(=O)c2ccc(Cl)cc2)c1Cl do in these assays?
FXN GAA850 act: -2; FAS TE block: -5; KLK7 zymogen act: -1; SMARCA2 activ: -2

How did CCCCNC(=O)c1cc(-c2ccc(OC)cc2)on1 do in these assays?
FXN GAA850 act: 1; FAS TE block: 0; KLK7 zymogen act: 0; SMARCA2 activ: 0

What do the screens show for `O=C(COc1ccc2ccc(=O)oc2c1)OCc1ccccc1`?
FXN GAA850 act: 2; FAS TE block: 32; KLK7 zymogen act: 4; SMARCA2 activ: 0

Results for COC(=O)c1ccc(CSC(=N)N)o1 ?
FXN GAA850 act: 8.5*; FAS TE block: 1; KLK7 zymogen act: 0; SMARCA2 activ: 1; GAA30 counter: 31*; FXN GAA850 conf: 13*

What do the screens show for `Cc1ccc(S(=O)(=O)c2nnn3c2nc(N2CCCCC2)c2ccccc23)cc1`?
FXN GAA850 act: 3; FAS TE block: 35; KLK7 zymogen act: 1; SMARCA2 activ: 4

Results for c1cc2c3c(cccc3c1)C(N1CCCCC1)=N2 ?
FXN GAA850 act: 1; FAS TE block: -16

Results for COc1ccc(Nc2ccc3c(c2)=NC2(CCCCC2)[N+]=3[O-])cc1 ?
FXN GAA850 act: 17*; FAS TE block: -9; KLK7 zymogen act: 0; SMARCA2 activ: -11; GAA30 counter: 50*; FXN GAA850 conf: 106*

What do the screens show for `O=C(NCCN1CCOCC1)c1cc(-c2cccs2)on1`?
FXN GAA850 act: 17*; FAS TE block: -6; KLK7 zymogen act: -1; SMARCA2 activ: -1; GAA30 counter: 116*; FXN GAA850 conf: 55*

What do the screens show for `O=C(COC(=O)Cc1c(F)cccc1Cl)NC(=O)Nc1ccccc1F`?
FXN GAA850 act: 0; FAS TE block: 6; KLK7 zymogen act: 0; SMARCA2 activ: -1

How did O=C(Nc1cccc(F)c1)c1ccccc1 do in these assays?
FXN GAA850 act: 1; FAS TE block: -4; KLK7 zymogen act: 1; SMARCA2 activ: -1

Results for OC[C@H]1O[C@@H](n2cnc3c(NC4CCCC4)nc(Cl)nc32)[C@H](O)[C@@H]1O ?
FXN GAA850 act: 8.5*; FAS TE block: -3; KLK7 zymogen act: 0; SMARCA2 activ: -6; GAA30 counter: 31*; FXN GAA850 conf: 18*

Results for O=C(Nc1ccc(F)cc1)Nc1ccc(N2CCOCC2)c2nonc12 ?
FXN GAA850 act: 8.2*; FAS TE block: -1; KLK7 zymogen act: 1; SMARCA2 activ: 2; GAA30 counter: 103*; FXN GAA850 conf: 32*

Results for CCc1ccccc1NC(=O)c1cc([N+](=O)[O-])ccc1N1CCOCC1 ?
FXN GAA850 act: 0; FAS TE block: 13; KLK7 zymogen act: 0; SMARCA2 activ: 0

How did Cc1cc2nc(N)sc2cc1C do in these assays?
FXN GAA850 act: 8.4*; FAS TE block: -5; KLK7 zymogen act: -1; SMARCA2 activ: 5; GAA30 counter: 109*; FXN GAA850 conf: 27*

What do the screens show for `CC(C)(C)OC(=O)NC(Cc1ccccc1)C(=O)N1CCC(C(=O)NCC(=O)Nc2ccc(F)cc2)CC1` (stereo unspecified)?
FXN GAA850 act: 1; FAS TE block: -11; KLK7 zymogen act: 0; SMARCA2 activ: -1

How did N#C/C(=C\c1ccc(N2CCOCC2)cc1)c1ccccc1 do in these assays?
FXN GAA850 act: 6; FAS TE block: 27; KLK7 zymogen act: 0; SMARCA2 activ: 1

Results for O=C1OCC2=Nc3cccc4cccc(c34)N12 ?
KLK7 zymogen act: -5; SMARCA2 activ: -4

How did C/C(=N\NC(=O)c1cccs1)c1ccc2c(c1)OCO2 do in these assays?
FXN GAA850 act: 7.6*; FAS TE block: -4; KLK7 zymogen act: 0; SMARCA2 activ: 4; GAA30 counter: 77*; FXN GAA850 conf: 25*

How did Cc1cc(C(=O)Nc2sc(C)c(-c3ccc(F)cc3)c2C(N)=O)no1 do in these assays?
FXN GAA850 act: 8.4*; FAS TE block: -6; KLK7 zymogen act: 1; SMARCA2 activ: 5; GAA30 counter: 106*; FXN GAA850 conf: 31*

What do the screens show for `COc1ccc(C(=O)C2CCN(S(=O)(=O)c3ccc4c(c3)OCCO4)CC2)cc1`?
FXN GAA850 act: 2; FAS TE block: 32; KLK7 zymogen act: 1; SMARCA2 activ: -4

How did Cn1c(/C=N/NC(=O)c2ccccc2)nc2ccccc21 do in these assays?
FXN GAA850 act: 2; FAS TE block: -2; KLK7 zymogen act: 0; SMARCA2 activ: -1

How did CCOC(=O)c1cc2c(=O)n3ccccc3nc2n(Cc2ccc(Cl)cc2)c1=N do in these assays?
FXN GAA850 act: 0; FAS TE block: 8; KLK7 zymogen act: 0; SMARCA2 activ: -2
